Among the data in PubChem BioAssay (NCI) are growth values, retold here.

Among the test systems are DU-145 prostate; K-562 leukemia; MALME-3M melanoma; MDA-MB-231 breast; RXF 393 renal; SF-268 CNS; SF-295 CNS; SF-539 CNS; UACC-257 melanoma; M14 melanoma.
Holding throughout (test): NCI-60 one-dose screen, 48 h (100 = growth as untreated, 0 = no growth, -100 = all killed)
Holding throughout (conditions): 10 µM unless noted

SMILES strings stand for the structures. This is part of a sample that, as a whole, favours compounds with a hit. Of some 83,000 tested, about 20% had one in any assay.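 Note: values are percent growth. 100 is the growth of untreated cells, values between 100 and 0 indicate rising inhibition; between -100 and 0 indicates cell death.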 Unmarked numbers belong to inactive results. Activity calls are given as the source filed them. The calls were made as follows: active = growth percent below 10; inactive = the rest.

Turning to `CCCCC/C(=C\c1ccccc1)C1OC(C)C(C)O1` (stereo not given), the growth with DU-145 prostate is 103%; in the assay with K-562 leukemia it was 91.3%; in the assay with MALME-3M melanoma it was 104%; in the assay with MDA-MB-231 breast, 99.7%; in the assay with RXF 393 renal, 102%; with SF-268 CNS it was 95.3%. Further, the growth in the assay with SF-295 CNS was 104%; in the assay with SF-539 CNS, 99.7%; with UACC-257 melanoma, 70.1%; in the assay with M14 melanoma, 87.8%.

Turning to `Cn1cc(-c2csc(-c3cn(CCN)c4ccc(F)cc34)n2)c2cccnc21`, the growth is 68.5% in the assay with DU-145 prostate; 11.4% in the assay on K-562 leukemia; 87.4% with MALME-3M melanoma; 59.9% in the assay on MDA-MB-231 breast; 82.6% in the assay with RXF 393 renal; 85.9% with SF-268 CNS. Further, the growth was 92.4% with SF-295 CNS, 80.1% in the assay with SF-539 CNS, 100% in the assay with UACC-257 melanoma and 81.4% in the assay with M14 melanoma.

As to `C=C(C)[C@@H]1CC[C@]2(C(=O)N3CCCNCC3)CC[C@]3(C)[C@H](CC[C@@H]4[C@@]5(C)CCC(=O)C(C)(C)[C@@H]5CC[C@]43C)[C@@H]12`, the growth in the assay with DU-145 prostate is 93.6%; in the assay on K-562 leukemia, 78.4%; in the assay on MALME-3M melanoma it was 99.3%; in the assay on MDA-MB-231 breast, 88.7%; in the assay with RXF 393 renal, 81.9%; in the assay with SF-268 CNS, 84.9%. The growth in the assay on SF-295 CNS is 104%; with SF-539 CNS, 99.9%; with UACC-257 melanoma it was 98.4%; in the assay on M14 melanoma, 100%.

As for `N#C/C(=C\c1ccc(-c2ccc(Cl)cc2)o1)c1nc(-c2ccco2)cs1`, the growth with DU-145 prostate is 103%; in the assay on K-562 leukemia, 94.4%; with MALME-3M melanoma, 99.9%; in the assay on MDA-MB-231 breast, 85.3%; with RXF 393 renal it was 108%; in the assay on SF-268 CNS, 101%. Besides, the growth is 92.9% with SF-295 CNS, 94.7% in the assay with SF-539 CNS, 104% in the assay with UACC-257 melanoma and 98.9% with M14 melanoma.

As for `CC(c1ccccc1)N1C(=O)C(C2SC(=S)N(C(C)c3ccccc3)C2=O)SC1=S` (stereo not given), the growth in the assay with DU-145 prostate is 95.1%; with K-562 leukemia it was 57.9%; with MALME-3M melanoma, 69.9%; with MDA-MB-231 breast it was 73.4%; in the assay with RXF 393 renal it was 85.6%; in the assay with SF-268 CNS it was 92.2%. The growth in the assay on SF-295 CNS is 98.6%; in the assay on SF-539 CNS, 50.6%; in the assay on UACC-257 melanoma it was 81.7%; with M14 melanoma, 69.8%.

`O=C1c2cc3c(cc2-c2c1c1ccc(F)cc1c(=O)n2CCCN1CCOCC1)OCO3`: the growth in the assay on DU-145 prostate is 28.4%; in the assay with K-562 leukemia, 41.6%; in the assay on MALME-3M melanoma, 101%; in the assay with MDA-MB-231 breast, 105%; in the assay on RXF 393 renal, 70.6%; in the assay on SF-268 CNS, 43.3%. Besides, the growth in the assay with SF-295 CNS was 21.7%; in the assay on SF-539 CNS it was 11.2%; in the assay on UACC-257 melanoma, 62.7%; with M14 melanoma, 23.2%.

For `N#CC1=C(N)Oc2c(c(N)nn2-c2ccccc2)C1c1ccc(Cl)cc1` (stereo not given), the growth with DU-145 prostate was 99.6%; with K-562 leukemia it was 106%; with MALME-3M melanoma, 106%; in the assay on MDA-MB-231 breast, 87.5%; in the assay with RXF 393 renal it was 93.8%; in the assay with SF-268 CNS, 94.1%. Moreover, the growth in the assay with SF-295 CNS was 96.6%; in the assay with SF-539 CNS, 98.4%; with UACC-257 melanoma, 105%; in the assay on M14 melanoma, 103%.

On to `C=C(C)[C@@H]1CC[C@]2(CN)CC[C@]3(C)[C@H](CC[C@@H]4[C@@]5(C)CCC(=O)NC(C)(C)[C@@H]5CC[C@]43C)[C@@H]12`, for which the growth is 75% in the assay with DU-145 prostate; -4.63% (active) in the assay on K-562 leukemia; -14.1% (active) in the assay on MALME-3M melanoma; 58.7% in the assay on MDA-MB-231 breast; 59% in the assay with RXF 393 renal; 64.5% in the assay on SF-268 CNS. In addition, the growth is 82.1% in the assay with SF-295 CNS, 75.2% with SF-539 CNS, 29.6% in the assay with UACC-257 melanoma and 70.9% in the assay on M14 melanoma.

Turning to `CCOC(=O)C/C(=C\c1ccccc1)C(C)=O`, the growth in the assay on DU-145 prostate was 109%; with K-562 leukemia, 87.6%; in the assay on MALME-3M melanoma, 105%; in the assay on MDA-MB-231 breast, -43.5% (active); with RXF 393 renal, 115%; in the assay on SF-268 CNS, 102%. Moreover, the growth is 98.5% with SF-295 CNS, 105% in the assay with SF-539 CNS, 82.8% in the assay with UACC-257 melanoma and 91.9% in the assay on M14 melanoma.

As for `Cc1cccc(C)c1NC(=O)CSC(=S)N1CCN(CCOCCO)CC1`, the growth with DU-145 prostate is 101%; with K-562 leukemia, 96%; in the assay with MALME-3M melanoma, 87.3%; in the assay on MDA-MB-231 breast it was 116%; in the assay on RXF 393 renal, 125%; in the assay on SF-268 CNS, 93.9%. Besides, the growth is 95.9% with SF-295 CNS, 94.3% with SF-539 CNS, 112% in the assay with UACC-257 melanoma and 100% in the assay on M14 melanoma.

Take `Nc1nc2c3ccncc3cc(-c3cccc(Cl)c3)c2c2cnccc12`: the growth with DU-145 prostate is 40.5%; with K-562 leukemia, 17.1%; in the assay on MALME-3M melanoma it was 57%; in the assay on MDA-MB-231 breast, 52.8%; in the assay on RXF 393 renal, 10.4%; with SF-268 CNS, 49.5%. Moreover, the growth was 31.4% in the assay with SF-295 CNS, 30.1% with SF-539 CNS, 59% in the assay on UACC-257 melanoma and 45.7% in the assay with M14 melanoma.

Regarding `C=C(C)[C@@H]1CC[C@]2(C(=O)N3CCN(CC)CC3)CC[C@]3(C)[C@H](CC[C@@H]4[C@@](C)(CCC(=O)N5CCN(CC)CC5)[C@H](C(=C)C)CC[C@]43C)[C@@H]12`, the growth in the assay with DU-145 prostate was 70.8%; with K-562 leukemia, 30.4%; in the assay on MALME-3M melanoma, 43.2%; with MDA-MB-231 breast, 58.6%; in the assay with RXF 393 renal it was 48.8%; in the assay on SF-268 CNS, 76.9%. The growth in the assay with SF-295 CNS was 47.8%; in the assay with SF-539 CNS, 66%; in the assay with UACC-257 melanoma, 18.6%; in the assay on M14 melanoma it was 35.8%.

For `Cn1c(/C(C#N)=C/c2ccc3ccccc3c2)cc2ccccc21`, the growth in the assay on DU-145 prostate is 14.9%; in the assay on K-562 leukemia, 13.9%; in the assay with MALME-3M melanoma, 46.5%; with MDA-MB-231 breast it was 5.53% (active); in the assay with RXF 393 renal it was 41.1%; with SF-268 CNS, 42.9%. Also, the growth was 3.45% (active) in the assay with SF-295 CNS, 3.9% (active) in the assay on SF-539 CNS, 84.8% in the assay on UACC-257 melanoma and 5.87% (active) in the assay with M14 melanoma.
